Compound activity (PubChem BioAssay)
HIF-2a inh = blocks HIF-2a reporter activity. 786-0 RCC cells HIF-2a reporter, luciferase luminescence, overnight. inhibition, % at 18.8 µM. actives 0.72% (n = 360,000). AID 624352;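 active = inhibition of the luminescence signal of 40% or more relative to plate controls, in a single-dose primary screen at 18.75 µM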
KKLEB tox = CF airway cell cytotoxicity counter-screen; KKLEB CF airway cells viability, ATPlite luminescence, overnight; hits give low values; cells stimulated with P. aeruginosa culture filtrate; activity change (cytotoxicity), % at 5 µM; actives 0.36% (n = 360,000); AID 602141;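 active = corrected activity change at or below -50% at 5 µM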
Peg3 prom inh = reduces Peg3 promoter-driven luciferase expression in HeLa; HeLa PEG-Prom luciferase reporter, luminescence, overnight; inhibition, % at 20 µM; actives 1.7% (n = 360,000);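 active = inhibition of at least 50% at 20 µM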
CF NFkB inh = inhibitors of cystic fibrosis induced NF-kB; actives 0.86% (n = 360,000); KKLEB NF-kB-GFP reporter, PAF-induced, GFP fluorescence overnight; inhibition, % at 5 µM; AID 588850;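 active = at least 50% inhibition at 5 µM, scaled per plate between neutral and stimulator controls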;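 note: PAF is a Pseudomonas aeruginosa culture filtrate used as stimulus; plate controls were PAF-stimulated DMSO wells for no effect and unstimulated DMSO wells for full effect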
Shn3 3UTR inh = reduces Shn3 3'UTR luciferase signal in osteoblasts; actives 0.52% (n = 360,000); AID 588674; inhibition, % at 12.5 µM; Clone20 osteoblast Shn3 3'UTR firefly luciferase, 24 h;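 active = mean inhibition of at least 75% with every replicate also reaching 75%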;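 note: 0% = median of neutral control wells and 100% = pilot-screen positive control compound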
* marks the source's active call; other numbers are inactive results; . = no result given. Only some compounds are listed: those with a hit (about 2.6% of all), similar ones and a draw of the others.

SMILES	HIF-2a inh	KKLEB tox	Peg3 prom inh	CF NFkB inh	Shn3 3UTR inh
Cc1ncc(CO)c2c1Oc1nc(-c3ccccc3)nc(SCC(=O)N3CCOCC3)c1C2	10	-15	80*	14	-6
CCOC(=O)C1(Cc2ccccc2C)CCCN(C(=O)c2cc(C3CC3)[nH]n2)C1 (stereo not drawn)	-5	-3	9	0	23
COc1ccccc1NC(=S)NC1CCCCC1	14	-4	-16	8	-3
COc1ccc(/C=C2/SC(=S)N(CCCC(=O)Nc3ccccc3C(=O)O)C2=O)cc1	91*	-14	48	-4	47
COC1=CC(=O)C=C(OC)C1=O	6	-9	102*	24	97*
Cc1cc(C)nc(/N=C(\N)N(Cc2ccccc2)Cc2ccccc2)n1	12	-4	-1	4	38
O=C(CN(c1ccc(Br)cc1)S(=O)(=O)c1ccc(Cl)c([N+](=O)[O-])c1)NCCc1ccccc1	20	-8	65*	-27	27
CCC(CC)=N/N=C/c1c(O)n(CC)c2cc(C3=NNC(=O)CC3)ccc12	17	3	2	-2	-2
CN(C)CCCNC(=O)C[C@H]1C[C@H](C(=O)N2CCOCC2)[C@@]2(CCC3CCCC3)c3[nH]c4cc(-c5ccco5)ccc4c3CCN2C1=O	-9	-3	95*	26	-7
Cc1ccccc1N(CC(=O)NCC1CCCO1)C(=O)CNS(=O)(=O)c1ccc(F)cc1 (stereo not drawn)	11	0	3	-20	-7
C[C@H](NC(=O)c1ccccc1F)C(=O)N1CCC2(CC1)NCCc1[nH]cnc12	7	11	8	-10	17
O=C(Nc1nc2ccccc2s1)c1ccc([N+](=O)[O-])o1	-136	-8	-143	10	26
O=C(Nc1nc(-c2ccccn2)cs1)c1ccc(-c2ccccc2F)o1	-88	-10	68*	-26	19
Cc1ccc(/C=N/N2CCN(Cc3ccccc3)CC2)cc1	-104	2	-70	3	-30
CCc1cccc(NS(=O)(=O)c2c(C)nc3scc(C)n3c2=O)c1	22	-1	18	-5	32
COc1ccccc1C(=O)/C=C/c1ccc(N2CCCCC2)c([N+](=O)[O-])c1	44*	-34	105*	-2	-15
CN(c1ccccc1)c1ccc(/C=C(/CCC(=O)O)c2nc3ccccc3s2)cc1[N+](=O)[O-]	13	-17	57*	35	1
CC(SC1=NCCN1S(C)(=O)=O)c1ccccc1 (stereo not drawn)	8	5	16	-14	-2
CCc1ccc(/C=C2\SC(=S)N(CCCC(=O)Nc3ccc(C(=O)O)cc3)C2=O)cc1	-34	7	-9	8	27
COc1cc(C2C3=C(COC3=O)Oc3cc4c(cc32)OCO4)cc(OC)c1OC(C)=O (stereo not drawn)	14	-34	-37	67*	15
CC(=O)NCCC(=O)Nc1ccc(C(N)=O)cc1	2	4	16	-17	6
COc1ccc(C(=O)NCC(=O)N/N=C/c2ccc(C)o2)cc1OC	12	1	13	-6	-14
CC(C)CN(C(=O)COC(=O)c1ccc(Br)cc1)c1c(N)n(Cc2ccccc2)c(=O)[nH]c1=O	14	21	63*	-14	4
O=C(Nc1ccn(Cc2ccccc2F)n1)c1ccc(COc2ccc(Br)cc2)cc1	-7	-64*	-5	48	73
CCN1CCN(CCNC(=O)c2ccc(/C=C3/Sc4ccccc4N(Cc4ccccc4C)C3=O)cc2)CC1	19	-77*	87*	43	-8
SMILES	HIF-2a inh	KKLEB tox	Peg3 prom inh	CF NFkB inh	Shn3 3UTR inh
Cc1cccc(C)c1NC(=O)C(c1ccccc1OC(F)(F)F)N1CCC(c2ccccc2)CC1 (stereo not drawn)	5	.	.	.	.
CCNc1nc(N)c(C(=O)c2ccc(Cl)s2)s1	-300	6	-260	55*	-82
C[N+]1(C)CC[C@H](OC(=O)[C@@](O)(c2ccccc2)C2CCCC2)C1	-9	-67*	-4	-26	2
CC(=O)N(CN1C(=O)CCC1=O)c1ccc(Cl)c(Cl)c1	16	15	51*	-12	19
O=C(c1ccc(CNc2c(N3CCCC3)c(=O)c2=O)cc1)N1CCc2ccccc2C1	3	9	8	-7	-22
Cc1cccc(C(=O)Nc2nccs2)c1[N+](=O)[O-]	-3	0	7	-7	-4
Oc1ccccc1N1CCN(c2ncnc3scc(-c4ccccc4)c23)CC1	24	1	59*	36	-9
O=C(O)c1cccc(N2C(=O)/C(=C/c3ccc([N+](=O)[O-])cc3)C=C2c2ccccc2)c1	57*	4	53*	4	-2
O=C1C=C(NCCc2cc(Br)c(O)c(Br)c2)C(=O)c2ncccc21	9	-33	93*	76*	94*
CN(c1ccccc1)S(=O)(=O)c1cccc(NC(=O)c2ccc3ncsc3c2)c1	9	0	57*	1	88*
CCOC(=O)c1cc([N+](=O)[O-])c([N+](=O)[O-])cc1NC(C)=O	23	-21	109*	60*	98*
COC(=O)c1ccc(NC(=O)[C@H](C)NC(N)=O)cc1	17	-4	-5	-4	9
O=C(/C=C/[C@H]1O[C@@H](n2ccc(=O)[nH]c2=O)[C@H](O)[C@@H]1O)NCc1ccccc1	-4	8	6	-17	-2
N#C/C(=C(\O)Cc1ccccc1)c1nc2ccccc2[nH]1	-2	-25	17	22	90*
C=CCNc1nc(NCc2ccc(NC(C)=O)cc2)c2sc(-c3ccccc3)cc2n1	-63	-60*	-116	-7	-9
Cc1ccc2c(c1)c1c(n2CC(O)CNC2CCCC2)CCCC1 (stereo not drawn)	-2	-7	61*	12	-20
CCOC(=O)C1=C(C)NC(C)=C(C(=O)OCC)C1C(=O)OCC(=O)NCc1ccco1	11	-2	16	7	96*
Cc1ccc(C)c(S(=O)(=O)N2CCCOC2CNC(=O)C(=O)NCCN2CCOCC2)c1 (stereo not drawn)	11	8	11	-15	2
O=C(COC(=O)c1cccc(O)c1)Nc1ccc(S(=O)(=O)N2CCOCC2)cc1	18	-18	12	19	-7
C/C=C(\C)C(=O)OC1[C@H](OC(C)=O)C2(CO)C(CC1(C)C)C1=CCC3C4(C)CCC(O[C@@H]5O[C@H](C(=O)O)[C@@H](O[C@@H]6O[C@H](CO)[C@@H](O)[C@H](O)[C@H]6O)[C@H](O)[C@H]5O[C@H]5O[C@H](CO)[C@@H](O)[C@H](O)[C@H]5O)[C@](C)(CO)C4CCC3(C)[C@]1(C)C[C@H]2O (stereo partly drawn)	93*	-89*	105*	91*	58
CCN(CCCNC(=O)CCC(=O)N1CCOc2ccccc21)Cc1ccccc1	7	-9	5	37	-2
COc1cccc(/C=C/c2ccc3cccc(O)c3n2)c1OC	-313	-23	90*	-63	10
Cc1c(CCO)c(=O)[nH]n1S(=O)(=O)c1ccc([N+](=O)[O-])cc1	-9	2	-18	-6	2
